Screens as filed in PubChem BioAssay.
PKA-R2B act – activators of PKA-R2B holoenzyme, primary screen, biochemical, fluorescence polarization, Cy5-IP20, human. activation, % at 11.4 µM. AID 504700, 2011. cAMP-dependent protein kinase catalytic subunit beta (Homo sapiens) + cAMP-dependent …. hit rate 0.079% among 340,000. PKA-R2B holoenzyme dissociation; R2B truncated from residue 108, S112A mutant; 0% DMSO only, 100% 113 µM cGMP;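 active = activation above a cutoff set at the mean over all compounds plus 3 SD, cut at about 18% in these data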;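 note: higher means more holoenzyme dissociation and a rise in polarization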
Target sequence (P31323 whole entry, looked up, other chains not shown, the tested form may be a part): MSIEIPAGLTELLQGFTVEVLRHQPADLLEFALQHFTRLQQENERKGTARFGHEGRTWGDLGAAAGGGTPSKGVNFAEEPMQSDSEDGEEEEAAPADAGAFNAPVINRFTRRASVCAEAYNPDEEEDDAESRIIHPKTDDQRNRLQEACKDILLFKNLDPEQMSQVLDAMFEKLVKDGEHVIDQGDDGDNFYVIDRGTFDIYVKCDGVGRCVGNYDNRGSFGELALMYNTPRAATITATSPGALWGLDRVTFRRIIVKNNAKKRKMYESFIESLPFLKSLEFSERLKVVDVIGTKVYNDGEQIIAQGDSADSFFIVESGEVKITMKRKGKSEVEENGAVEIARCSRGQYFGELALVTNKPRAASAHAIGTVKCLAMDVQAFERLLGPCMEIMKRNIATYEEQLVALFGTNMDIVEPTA
PolyA inhibitor – polyadenylation inhibitors in yeast reporter cells, primary screen, luminescence, S. cerevisiae | activity score, % at 12 µM | S. cerevisiae SKY197-pL101 polyadenylation reporter, beta-gal luminescence; efflux-impaired pdr1/pdr3 knockout yeast; score 100 = 6 SD above DMSO | hit rate 0.02% among 300,000;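 active = lowest replicate activity score at least 50, where 100 means six control SD above control mean; inconclusive = lowest score under 50 but half or more replicates reach 50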;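 note: yeast exposed to compound for 9 h at 30 °C; higher score means more reporter readthrough which indicates perturbed polyadenylation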
Neddylation inh – inhibitors of cullin neddylation, primary screen, biochemical, TR-FRET, uHTS, NAE and Ubc12. NEDD8-conjugating enzyme Ubc12 (Homo sapiens) + NEDD8-activating enzyme E1 regulatory …. hit rate 0.58% among 360,000. calls only at 25 µM; in the data active = inhibition above about 36%
PKA-R1A activ – activators of PKA-R1A holoenzyme, primary screen, biochemical, fluorescence polarization, Cy5-IP20, bovine R1A, mouse PKAc; hit rate 0.083% among 340,000; cAMP-dependent protein kinase type I-alpha regulatory subunit (Bos taurus) + …; AID 504707, 2011; activation, % at 11.4 µM; PKA-R1A dissociation; scaled: DMSO 0%, 113 µM cGMP 100%;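 active = percent activation above the mean of all tested compounds plus 3 SD, cut at about 19% in these data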;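 note: higher means more PKAc released from R1A so a rise in polarization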
Neddyl conf – blockade of NEDD8 conjugation to cullin – biochemical, TR-FRET, single concentration, confirmation; shares compounds with Neddylation inh; TR-FRET cullin neddylation biochemical assay; calls only at 25 µM; hit rate 13% among 1,800; AID 652217, 2013; in the data active = inhibition above about 40%;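 note: neddylation substrate is the cullin 1 ring ligase complex with SKP2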
* hit, by the source's call; i = inactive; ? = inconclusive; . = no result shown; + = active, no number. Sampled rows, rich in hits. Any-hit rate of the full collection: about 0.72%.

SMILES	PKA-R2B act	PolyA inhibitor	Neddylation inh	PKA-R1A activ	Neddyl conf
CC(C)c1nc2c(c(=O)c3ccccc3n2C)c(=O)n1CCc1ccccc1	.	16	i	.	.
O=C1c2ccccc2-c2n[nH]c3cccc1c23	4	.	+	-4	.
COc1cc2ccccc2cc1C(=O)OCC(=O)N(C)c1c(N)n(Cc2ccccc2)c(=O)[nH]c1=O	-8	6	+	4	.
CCc1c(C(=O)N/N=C/c2ccc(OCc3ccc(F)cc3)c(OC)c2)nnn1-c1nonc1N	-5	3	+	-10	i
CCOc1ccccc1C1C(C#N)=C(N)Oc2cc(N)ccc21 (stereo not given)	-8	-2	+	4	i
Cn1ccc2c(-c3cncc4ccccc34)cc3c(c21)C1CCC3O1 (stereo not given)	.	.	+	.	+
CCOC(=O)c1[nH]c2ccc(C(=O)OC)cc2c1C(=O)OCC	-20	8	+	-9	i
[O-][n+]1nc2ccccc2c2ccccc21	-6	.	i	8	.
CSc1nc(N)nc2c1ncn2CC(=O)N1CCN(Cc2c(C)cc(C)cc2C)CC1	0	.	i	2	.
CCCCCC(=O)N1C[C@@H](n2cc(C3CC3)nn2)[C@H](O)C[C@@H]1c1ccccc1	8	.	i	1	.
CCC(C)N(C(=O)COC(=O)c1cc([N+](=O)[O-])ccc1N)C1CCS(=O)(=O)C1 (stereo not given)	6	-1	i	-2	.
S=C(Nc1ccc2nc(-c3ccccn3)c(-c3ccccn3)nc2c1)N1CCOCC1	-2	4	+	-5	i
CCN(CC)C(=O)Oc1ccc2c(c1)O/C(=C\c1ccco1)C2=O	5	59*	i	1	.
CCCC(=O)Nc1nnc(SCC(=O)N2C(C)CCCC2C)s1 (stereo not given)	9	21	i	2	.
CCN1C(=O)[C@@H]2[C@@H](c3ccc(SC4CCCCC4)cc3)N3CCC[C@@]3(C(=O)OC)[C@@H]2C1=O	-2	-22	i	-6	.
N#CCCn1c(-c2nonc2NC(=O)c2ccccc2Cl)nc2ccccc21	-4	17	i	-7	.
CC(C)NC(=O)/C(=C/c1ccco1)c1ccccc1	-1	-9	+	4	i
C(=C\c1cccc2ccccc12)/c1nnc(-c2cccs2)o1	-5	-9	+	4	.
Cc1cc(/C=C2\C(=N)N3N=C(S(C)(=O)=O)SC3=NC2=O)c(C)n1Cc1ccccc1	4	23	+	-6	.
Cc1cc(Cl)c(S(=O)(=O)N2CCN(c3ccc(F)cc3)CC2)cc1OCC(=O)NC1CCCCC1	-7	-13	i	-4	.
Cc1cc(-c2nn(-c3ccccc3)cc2/C=C2\SC(N)=NC2=O)ccc1OC(C)C	-5	13	+	-11	i
Cc1c(C)c2ccc(OCC(=O)NCCN3CCOCC3)c(C)c2oc1=O	-2	14	+	6	.
O=c1c2c(nc3c(-c4cccc(Br)c4)c[nH]n13)CCCC2	5	6	+	-7	i
COC(=O)c1ccc(-c2ccc(/C=N/NC(=O)Cc3nnc(N)s3)o2)cc1	-8	26	+	3	i
CCN(CC)CCCNc1nc(C)cc(COC)c1C#N	2	25	+	-15	i
SMILES	PKA-R2B act	PolyA inhibitor	Neddylation inh	PKA-R1A activ	Neddyl conf
CCC(=O)Nc1nnc(/C=C/c2ccccc2)s1	1	19	+	5	i
Cc1cc(C)n2c3c(c(C#N)c2n1)CCCC3	4	-10	+	-3	i
O=S(=O)(Nc1ccon1)c1ccc(Br)cc1	-10	-5	i	9	.
CC(C)=CCc1c(O)c(CC=C(C)C)c2c(c1O)-c1cc(O)c(O)cc1CC2	.	19	.	.	.
COc1ccc(-c2cnc3c(NC(C)=O)cc(-c4cc(F)ccc4OC)cn23)cc1OC	.	.	+	.	i
CC(Oc1ccc2c(-c3ccccc3)cc(=O)oc2c1)C(=O)N1CCOCC1 (stereo not given)	2	.	i	2	.
COCCNc1nnc(SCC(=O)NC(=O)c2ccccc2)s1	-7	2	i	-4	.
Cn1nc(C(F)(F)F)c(-c2cccc(C(F)(F)F)c2)c1NC(=O)c1ccco1	-1	6	+	-9	i
O=C(Nc1sc2c(c1C(=O)NCCO)CCCC2)c1ccco1	0	7	+	-8	.
O=S(=O)(Nc1ccc(-n2cnnn2)cc1)c1cccs1	-5	.	i	3	.
COc1ccc(S(=O)(=O)Nc2nc3ccccc3nc2Nc2cccc(C(=O)O)c2)cc1	-9	15	+	-7	i
C=CCOc1ccc2c(CC)cc(=O)oc2c1C	-24	-16	+	-13	.
NC(=O)CCC(=O)N1CCCC(C(=O)c2ccc3c4c(cccc24)CC3)C1 (stereo not given)	-2	29	+	-6	i
O=C(O)c1ccc(NC(=O)c2cccc(C(=O)Nc3ccc(C(=O)O)cc3)n2)cc1	-10	23	i	-14	.
CCc1ccc(-c2cnc3nc[nH]c(=O)c3n2)cc1	13	-7	+	-3	+
CCSC1=C(C#N)C(c2ccc(C)o2)CC(=O)N1 (stereo not given)	-2	-8	+	-11	i
CN(CCC1CCOCC1)C(=O)CC1C(=O)NCCN1Cc1c(F)cccc1Cl (stereo not given)	4	11	i	-8	.
CCN(CC)C(=O)CSc1ncccc1-c1nc2ccccc2[nH]1	-7	.	+	-4	i
Clc1cc(/C=N\NC2=NCCN2)cc(Cl)n1	.	5	i	.	.
COc1ccc(/C=C(\NC(=O)c2cccs2)C(=O)NN)cc1OC	-1	1	i	-10	.
COCCn1c(=O)[nH]c2cc(C(=O)OC)ccc2c1=O	3	-19	+	-5	i
COc1ccc(CCNC(=O)c2ccc3nc4cc(Cl)ccc4c(=O)n3c2)cc1OC	-2	-26	+	8	i
COCc1c(C(=O)N/N=C(/C)c2cccs2)nnn1-c1nonc1N	-3	15	+	10	i
CC(OC(=O)c1ccco1)C(=O)Nc1ccc(Cl)cn1 (stereo not given)	3	7	i	3	.
CCN(CC)C(=O)c1nc[nH]c1C(=O)O[C@@H](C)c1ccccc1	-6	.	i	-20	.
O=C(CCC(=O)N1CCOc2ccc(Cl)cc21)NCCN1CCOCC1	0	2	i	4	.
O=c1c2ccccc2nc2c3ccccc3cnn12	8	24	+	7	i
